# Tested on: RARa homodimer (NR concentration 270 nM)
# Experiment: PBM binding z-score (relative to random genomic background probes); higher = stronger binding; sequences stand for … in GC…GCGATTGACAGCGTAGAATGAAGG
# Outline: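 Antibodies against each partner of ligand-free nuclear receptor dimers (one per run) detected binding on custom Agilent 4×180K protein-binding microarrays after 1 h incubation. The double-stranded probes had 34-nt variable regions carrying direct-repeat seeds, single-nucleotide variants, half-site ablations and random human genomic background sequences. Binding z-scores, from regression-normalized fluorescence, use the random background probes as reference.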
row,Sequence,PBM binding z-score
1,CCTACTGGGCCATTCAGAGGTCAGTGATCATATG,0.443
2,CCTCGGAGGACAACAGGAGGTTAGAGCTGCCAGA,-0.352
3,TGAATCAGGTTAAAGATCAGGGAACGTGGCGTCG,0.262
4,CGTCCATGGTCAGCAGGTCAGTGAAAGCGACGTG,-0.616
5,GCGACTGGGGCCAAGCAGGTTACCATAAGGTTGG,-1.01
6,CTGGAAAGGTCGGTTGAGGTGAGTATACGGATAA,0.351
7,TCATATAGGTAAAGGTCAAAGTCGAACGATATGA,3.75
8,ACAGACAGGTGATGGAGGTAACTCAGGCTATCAT,-0.0178
9,TTACCAAGGTGAGCTGAGGACGTTGATCCAACTC,-0.906
10,TCTAGTTGGTCAAAGGTCACACACTCGAAATGCG,3.65
11,ACTAGCAGGCCAAGGGTAACTCAAGATTAGTCCG,-0.543
12,CGTCCCAGGTCAAAGGTCAGTGAAGAGATGACGG,1.64
13,GCGACTAGGGCAAAGCAGGTTACCATAAGGTTGG,-1.2
14,ATCTCTAGGCAACCAAGTTCAGTGAATGCCGAAC,-0.516
15,GCATATAGGAAATACAAGGTGAAAGTCCGATTGT,0.755
16,ATCTCTAGGTAACCAAGTTCAGTTAATGCCGAAC,1.3
17,GCGACTGGGGCAAAGCAGGGTACCATAAGGTTGG,-0.579
18,CTACCAAGGTGAACAAGGTTGTTGATTACTATTC,0.287
19,CCTGCTAGGTCAATTGTCAGCTAAAGCAGCTCGC,-0.799
20,GCTCGGAGGACAAGGTCATAGCTTTGTCCGTAGA,-0.351
21,ACTCGGAGGAAAAAGGTCAGAGCTACGCCAGTGA,1.23
22,TCTCGGAGGACACGAAGGTCAGAGCGTTCCAGAG,-0.476

# From the supplement of paper PMC6555819
